FBPA coupling cs: qHTS Assay for Inhibitors of Fructose-1,6-bisphosphate Aldolase from Giardia Lamblia: Coupling assay counterscreen; coupling enzyme system counterscreen, AmpLite Red fluorescence; activity change, negative = inhibition, % at 58.2 µM, hits read low; hit rate 0.67% among 290,000; in the data active means activity change below about -30%; further: on the % scale 0 is the no-effect control and ±100 the full control effect
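Activity here indicates interference with the coupling reaction, not aldolase inhibition. Compounds at 57.5 uM final met coupling enzymes for 10 min at RT; substrate and AmpLite Red detection followed, with a 525/598 nm fluorescence read after 20 min.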
gsp agonist: qHTS for Agonist of gsp, the Etiologic Mutation Responsible for Fibrous Dysplasia/McCune-Albright Syndrome: qHTS | gsp mutant cells, cAMP HTRF, 30 min | Potency, µM (titrated, usually from 76.9 µM), for the others: top-dose activation (cAMP increase), most hits filed as activators | hit rate 0.13% among 340,000; active means well fitted activation curve with a large enough effect; inconclusive means small, poorly fitted or top-dose-only effect, or another doubt; inactive means no such curve, though single readings can be large or run the other way; cell line not stated here;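 further: phosphodiesterase inhibitor Ro 20-1724 added with compounds to block cAMP breakdown; potency means the concentration at half of the fitted maximal effect; nearly all actives have a fitted effect of over 60% in size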
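Cells in DMEM/10% FBS with G418 were pretreated with compounds in DMSO plus […] (300 uM stock) for 30 min at 37C. cAMP was measured by HTRF (cAMP-d2 plus anti-cAMP antibody-K) after 30 min at room temperature.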
RXFP1 ag: qHTS Assay for Agonists of the Relaxin Receptor RXFP1; HEK293T-RXFP1 cAMP TR-FRET, 30 min; response scale: percent of porcine relaxin response, buffer zero; hit rate 0.3% among 370,000; AID 2676, 2010; Potency, µM (highest dose often 57.5 µM), for inactives: at the top dose activation, hits mostly activators; Relaxin receptor 1 (Homo sapiens), Q9HBX9; active means well fitted activation curve with a large enough effect; inconclusive means small, poorly fitted or top-dose-only effect; further: potency means the concentration at half of the fitted maximal effect; on the % scale 0 is the no-effect control and ±100 the full control effect; nearly all actives have a fitted effect of over 60% in size
Target sequence (Q9HBX9 whole entry, looked up): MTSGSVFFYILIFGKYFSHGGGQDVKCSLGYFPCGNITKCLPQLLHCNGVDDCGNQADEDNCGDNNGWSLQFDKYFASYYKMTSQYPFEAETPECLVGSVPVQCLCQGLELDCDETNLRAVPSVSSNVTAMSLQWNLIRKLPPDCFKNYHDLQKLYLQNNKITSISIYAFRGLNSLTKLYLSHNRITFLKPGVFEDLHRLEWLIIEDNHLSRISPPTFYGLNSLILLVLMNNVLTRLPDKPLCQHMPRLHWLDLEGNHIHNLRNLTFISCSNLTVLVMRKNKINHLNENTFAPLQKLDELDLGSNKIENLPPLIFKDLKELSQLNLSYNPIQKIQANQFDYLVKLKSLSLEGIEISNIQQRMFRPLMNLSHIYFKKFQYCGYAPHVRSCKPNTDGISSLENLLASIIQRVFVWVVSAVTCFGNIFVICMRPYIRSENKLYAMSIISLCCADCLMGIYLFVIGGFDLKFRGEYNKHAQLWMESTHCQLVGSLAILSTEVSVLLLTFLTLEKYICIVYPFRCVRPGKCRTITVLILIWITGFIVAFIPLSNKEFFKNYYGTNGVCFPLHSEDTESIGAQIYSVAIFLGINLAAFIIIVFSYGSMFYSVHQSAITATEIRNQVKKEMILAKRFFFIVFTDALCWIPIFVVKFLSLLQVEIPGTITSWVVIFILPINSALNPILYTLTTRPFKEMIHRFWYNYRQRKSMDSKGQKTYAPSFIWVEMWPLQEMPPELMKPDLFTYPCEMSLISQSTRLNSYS
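HEK293T cells stably expressing RXFP1 were pretreated with the PDE4 inhibitor Ro 20174, exposed to compounds for 30 min at 37C, lysed, and cAMP was read by TR-FRET. Data normalized to buffer (basal) and 29 nM porcine relaxin (100%).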
Giardia killer: Small Molecules that selectively kill Giardia lamblia: qHTS | Giardia lamblia trophozoite viability | activity change, % at 7.66 µM, hits read low | hit rate 0.15% among 340,000 | AID 540267, 2011; in the data active means activity change below about -80%; inconclusive means between about -30% and that limit;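 further: parasites exposed to compound for two days anaerobically before the ATP read; on the % scale 0 is the no-effect control and ±100 the full control effect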
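Luminescent ATP signal served as the viability read-out, measured 15-30 min after adding ATP detection reagent to trophozoites that had been incubated with compounds for 48 hrs at 37 deg C anaerobically at 100 cells/well.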
RXFP1 antag: qHTS Assay for Antagonists of the Relaxin Receptor RXFP1 | Relaxin receptor 1 (Homo sapiens), Q9HBX9 | HEK293-RXFP1, relaxin-stimulated cAMP HTRF, 30 min; hits give low values | activity change, negative = inhibition, % at 57.5 µM | hit rate 0.59% among 350,000;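 active means activity change of -60% or lower, but not beyond a set lower limit; inconclusive means change between -60% and -40%, or beyond the set limit; inactive means change above -40%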; further: on the % scale 0 is the no-effect control and ±100 the full control effect
gsp antagonist: qHTS for Antagonists of gsp, the Etiologic Mutation Responsible for Fibrous Dysplasia/McCune-Albright Syndrome: qHTS; hit rate 0.4% among 340,000; AID 624288, 2012; Potency, µM (top dose mostly 76.9 µM), inactives show at the highest dose activity change, negative = inhibition, usual class: inhibitors; gsp-mutant cells, cAMP HTRF, 30 min; calls by dose curve; cell line not stated here;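 further: intracellular cAMP measured with PDE inhibitor Ro 20-1724 present during compound exposure; potency means the concentration at half of the fitted maximal effect; on the % scale 0 is the no-effect control and ±100 the full control effect; nearly all actives have a fitted effect of over 65% in size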
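HTRF cAMP measurement after 30 min RT detection following 30 min, 37C compound treatment alongside […] (added as 300 uM solution) in G418-selected cells seeded at 2000/well and grown 16–24 h.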
An asterisk follows results filed as active; ? = inconclusive; . = no result shown; ! = a repeat was not active; [ ] = remark or other dose. The list is not random: actives were taken first. Their share in the collection is about 1.6%.

SMILES	FBPA coupling cs	gsp agonist	RXFP1 ag	Giardia killer	RXFP1 antag	gsp antagonist
CCc1ccc2nc3c(c(C(=O)O)c2c1)CCC3	-1.3	-9.6%	2.0%	0.1	1.1	11.2%
CCN(CC)S(=O)(=O)c1cccc(C(=O)Nc2nnc(C)s2)c1	2.1	21.0%[15.4 µM]	18.1%	9.7	6.1	-14.9%
O=[N+]([O-])c1ccc(S(=O)(=O)Nc2ccc(-c3ccc(N4CCCC4)nn3)cc2)cc1	.	4.3%	-0.6%	2.0	-24.3	20µM*
Cc1ccc(C(C[N+](=O)[O-])c2c(C)[nH]n(-c3ccccc3)c2=O)cc1 (stereo not given)	-32.3*	6.4%	-0.3%	-8.7	.	14.3%
CCOC(=O)c1ccc(CC(=O)c2ccc(O)cc2O)o1	1.0	14.6%	-3.7%	1.4	-14.7	8.91µM*
Cc1ccc(S(=O)(=O)Oc2cccc(/C=N/Nc3ccc(C(=O)O)cc3)c2)cc1	-41.2*	5.8%	0.0%	8.9	-62.2*	-27.5%
COC(=O)N/N=C/c1ccc([N+](=O)[O-])s1	3.0	4.5%	4.0%	?	-1.7	4.8%
Cc1cc(Br)c2nc3c(c(C(=O)O)c2c1)CCCCC3	-4.1	157.1%[15.4 µM]	2.24µM*	13.8	52.2	11.1%
Cc1cccc(C)c1NC(=O)c1nc(S(=O)(=O)Cc2ccccc2)ncc1Cl	.	-18.2%[15.4 µM]	-1.6%	-11.5	-70.5*	2.2%
Cc1ccnc(NS(=O)(=O)c2ccc(N3C(=O)c4c(Cl)c(Cl)c(Cl)c(Cl)c4C3=O)cc2)n1	18.8	-7.4%[15.4 µM]	-1.2%	3.7	-4.8	-13.9%
O=C(Nc1ccc2c(c1)OCO2)C1CCN(C(=O)c2ccc([N+](=O)[O-])cc2)CC1	0.0	-4.1%	3.9%	-23.3	-6.5	0.9%
C=C(C)COc1ccc(-c2[nH]ncc2-c2ccc(OC)c(OC)c2)c(O)c1	-10.7	0.0%	1.9%	14.0	-77.8*	0.6%
CCN(CC)c1ccc(C(=C2C=CC(=[N+](CC)CC)C=C2)c2ccc(S(=O)(=O)O)cc2S(=O)(=O)[O-])cc1	.	-15.9%	.	?	-90.0*	?
CCOC(=O)/C=C(\C)Sc1cc(=O)oc2ccccc12	0.8	0.0%	0.1%	0.1	-2.0	0.0%
Cc1c(F)c(N2CCNC(C)C2)cc2c1c(=O)c(C(=O)O)cn2C1CC1 (stereo not given)	.	.	.	.	-7.1	.
COc1cccc(-c2cc(C(=O)NCc3ccco3)c3ccccc3n2)c1	1.0	-44.5%	-1.5%	-2.5	-86.2*	-1.9%
Cc1ccc(NC(C)C(=O)N/N=C/c2ccc([N+](=O)[O-])s2)cc1 (stereo not given)	-0.2	-7.2%[15.4 µM]	-3.8%	-83.7*	-9.9	-2.3%
COc1ccc(-c2cc(-c3cccs3)c(C#N)c(SCC(=O)NCc3ccco3)n2)cc1	-2.4	-30.2%	9.8%	8.7	-9.5	-9.7%
CC1=CC2(O)OCCN(CCO)C2=CC1=O (stereo not given)	-66.9*	0.7%	-1.1%	4.4	-5.2	-6.6%
COc1ccccc1/C=C/C(=O)OC(C)CN1CCOCC1 (stereo not given)	-44.7*	-11.1%	3.5%	5.5	3.7	-4.8%
CC(=O)N1CCN(c2cc(N3CCCC3)c(F)cc2[N+](=O)[O-])CC1	1.1	14.6%	0.4%	-5.8	-39.3	-15.3%
CCCCCCCC(=O)[O-].CCCCCCCC(=O)[O-].[Zn+2]	.	.	.	.	-19.3	.
COc1ccc2c(c1OC)C(=O)O[C@H]2C1c2c(cc3c(c2OC)OCO3)CCN1C (stereo not given in full)	-2.4	.	.	.	.	.
C[C@@H]1CN([C@@H](C)CO)C(=O)CCCn2nncc2CO[C@@H]1CN(C)C(=O)c1ccc(N2CCN(C)CC2)cc1	.	10µM*	.	.	5.8	.
Cc1ccc2nc(N(CCCN(C)C)C(=O)c3ccc(S(=O)(=O)N4CCc5ccccc5C4)cc3)sc2c1	0.7	1.4%[15.4 µM]	0.3%	-4.0	-64.6*	-2.5%
SMILES	FBPA coupling cs	gsp agonist	RXFP1 ag	Giardia killer	RXFP1 antag	gsp antagonist
Cc1cccn2c(=O)c3cc(C(N)=S)c(=N)n(CCCOC(C)C)c3nc12	-3.3	?	6.3%	-14.4	7.8	-4.3%
CCC(Sc1nc2cc(OC)c(OC)cc2c(=O)n1CCc1ccc(OC)c(OC)c1)C(=O)NCCOC (stereo not given)	-0.9	3.8%[15.4 µM]	0.7%	5.6	-1.0	-22.1%
O=C(Nc1cccn(Cc2ccccc2)c1=O)NC1CCCCC1	-9.4	-23.5%	1.6%	6.3	17.8	0.9%
CC(C)(C)c1ccc(C(=O)Nc2ccc(C(=O)N3CCOCC3)cc2)cc1	.	-15.7%	5.6%	24.0	-75.9*	5.4%
CCOC(=O)N=Nc1c2ccccc2c2nc3no[nH]c3nc12	-50.8*	18.1%[15.4 µM]	0.5%	-96.4*	15.4	?
CCOC(=O)CSc1cc(=O)n(C)c2cc(Cl)ccc12	0.4	15.8µM*	1.9%	5.2	4.2	-18.8%
CCOc1ccc(C(=O)Nc2ccc(C(F)(F)F)n(C)c2=O)cc1	0.5	28.2µM*	3.9%	-6.5	5.5	3.2%
N#CC1=C(N)SC(N)=C(C#N)C1CCc1ccccc1	0.7	2.2%	5.4%	-5.8	6.5	?
CC(CN1CCOCC1)OC(=O)c1ccccc1 (stereo not given)	6.1	-2.0%[15.4 µM]	3.9%	-6.3	-11.5	8.2%
CCc1noc(C)c1C(=O)Nc1nc(-c2ccc(F)cc2)c(C)s1	.	32.7%	0.3%	-13.4	-15.8	-23.7%
CC(=O)c1c(C)[nH]c(C(=O)CN2CCN(S(=O)(=O)c3ccc(C(C)C)cc3)CC2)c1C	.	-13.6%	2.1%	0.8	-2.5	35.5µM*
COc1ccc(S(=O)(=O)N2CCOCC2)cc1NC(=O)c1cc2ccccc2o1	.	16.8%[15.4 µM]	3.2%	14.7	-10.7	-23.7%
CCOCCCNC(=S)N1CCN(c2nc(-c3ccccc3)cs2)CC1	2.1	-59.5%	1.5%	-14.8	-0.4	50.1µM*
O=c1cc(O)n(C2CCCCCC2)c(=O)[nH]1	7.3	20.8%	-2.2%	-5.9	1.7	-13.3%
CC(C)C[C@H](NC(=O)[C@@H](Cc1c[nH]c2ccccc12)NC(=O)[C@H](Cc1ccc(O)cc1)NC(=O)[C@H](CO)NC(=O)[C@H](Cc1c[nH]c2ccccc12)NC(=O)[C@H](Cc1cnc[nH]1)NC(=O)[C@@H]1CCC(=O)N1)C(=O)N[C@@H](CCCN=C(N)N)C(=O)N1CCC[C@H]1C(=O)NCC(N)=O	3.2	.	.	.	.	.
CCCCOc1cccc(C2/C(=C(\O)c3ccc4c(c3)OCCO4)C(=O)C(=O)N2CCN2CCOCC2)c1 (stereo not given)	.	15.8µM*	25.1µM*	?	1.8	-2.8%
Cc1[nH]c(=S)[nH]c(=O)c1Cc1c(O)ccc2ccccc12	.	-32.6%	.	-10.6	-17.2	8.2%
Clc1ccc(-c2nnc(CSc3nnc(-c4cccs4)n3Cc3ccccc3)o2)cc1	0.5	10.5%	2.0%	-19.0	17.3	25.1µM*
